Pf apPOL inh: Pf-apPOL DNA polymerase inhibition | actives 0.25% (n = 210,000) | Recombinant Pf-apPOL, molecular beacon fluorescence, 1.5 h | AID 1794808 | inhibition, % at 10 µM
mHTT CaM bind: inhibitors of human mutant huntingtin-calmodulin interaction. P42858. AlphaScreen His-mHTT/GST-CaM binding, luminescence. inhibition, % at 15 µM. actives 3.6% (n = 190,000). AID 1671202
Large screens that a line does not name were inactive. Only a selection was taken, and hits are over-represented in it overall. Cut-off read from the data, not from the text of the source: active = inhibition above about 50%; inactive = the rest.

Cc1ccc(C(=O)N2CCC(CCNC(=O)Cc3cccs3)CC2)cc1	none
O=C(c1ccc(C#CC2(O)CCCCC2)cc1)N1CCN(c2ccc([N+](=O)[O-])cc2)CC1	mHTT CaM bind 56
COc1ccc(-c2ccc(OC)c([C@H]3[C@@H]4C=CCC[C@@]4(C)C(=O)N3Cc3ccccc3)c2)cc1OC	mHTT CaM bind 76
COc1ccc(C2Nc3c(C)ccc(Cl)c3C3C=CCC32)cc1[N+](=O)[O-] (stereo not given)	none
O=C(C1CCC1)N1CCC(CCOCc2ccc(F)cc2)CC1	none
COc1cccc(C2C3=C(CC(C)(C)CC3=O)NC3=C2C(=O)c2ccccc23)c1 (stereo not given)	mHTT CaM bind 58.0
COc1cccc(C(=O)Nc2c3c(nn2-c2ccccc2C)CSC3)c1	none
Cc1nc(Nc2ccccn2)sc1C(=O)N1CCN(c2ccccc2F)CC1	mHTT CaM bind 59.2
O=C(NCc1cc(F)cc(F)c1)c1ccc(NC(=O)C2CC2)cc1N1CCOCC1	none
Oc1ccccc1C(Nc1ccccn1)c1ccc2cccnc2c1O (stereo not given)	mHTT CaM bind 100
O=C(Cn1cc(-c2ccccc2)oc1=O)NCc1cccc(F)c1	none
CCOc1ccc(CNC(=O)C2CCN(c3ccc(N4CCCCC4)nn3)CC2)cc1	none
O=C1OC(c2cc(Cl)ccc2Cl)=N/C1=C\c1ccco1	Pf apPOL inh 86
O=[N+]([O-])c1cc(C=Nc2cc(Cl)ccc2O)ccc1Cl	mHTT CaM bind 64.0
CC(CC(F)(F)F)C(=O)NC1CCc2[nH]c3ccc(Br)cc3c2C1 (stereo not given)	none
COc1ccc(Br)cc1/C=C1\N=C(c2ccc(Cl)c([N+](=O)[O-])c2)OC1=O	none
O=C(Nc1ccc(N2CCCC2)cc1)C(Cl)(Cl)Cl	mHTT CaM bind 74
OCCNc1nc(N2CCCCC2)nc(N2CCCCC2)n1	none (no result: Pf apPOL inh)
O=C(Cn1cnc([N+](=O)[O-])n1)Nc1cc(Oc2cncc(Cl)c2)cc([N+](=O)[O-])c1	none
CC(C)(C)C1CC=C2C(C#N)=C(N)C(C#N)(C#N)C(c3ccc(Cl)cc3)C2C1 (stereo not given)	mHTT CaM bind 62
CC(C)C(=O)N1CC(C(=O)NCc2ccccn2)C(c2ccccc2)C1 (stereo not given)	none
COCCn1cc2c3c(cccc31)CN(C(=O)c1ccc(F)c(Cl)c1)CC2	none
CC(C)C1N=C(c2ccc3c(c2)OCO3)CC(c2cc(Cl)ccc2O)N1 (stereo not given)	mHTT CaM bind 67
O=[N+]([O-])c1cccc(C=Nc2cc(Cl)ccc2O)c1	mHTT CaM bind 59
Cc1cccc[n+]1C1C(c2ccc([N+](=O)[O-])cc2)C(C#N)=C(C(C#N)C#N)NC1(O)C1CC1 (stereo not given)	none
COc1ccc(CC(=O)Nc2ccc3ncnc(N4CCCCC4)c3c2)cc1Cl	mHTT CaM bind 55
COc1cc(C(=O)Oc2ccc3c(c2C)OC(=Cc2ccc4c(c2)OCO4)C3=O)cc(OC)c1OC	none
Cc1ccc(CN2C(=O)NC3(CCN(C(=O)Cc4ccc(Cl)cc4)CC3)C2=O)cc1	none
COc1ccc(N(CC(=O)Nc2ccc(F)cc2F)S(=O)(=O)c2ccccc2)c(OC)c1	none
O=C(Cn1cnc([N+](=O)[O-])c1)Nc1cc(Oc2cccnc2)cc([N+](=O)[O-])c1	none
O=C(Nc1ccc(NC(=O)c2ccc(Br)o2)cc1)c1ccccc1	none
Oc1ccccc1C(Nc1nccs1)c1ccc2cccnc2c1O (stereo not given)	mHTT CaM bind 100
Nc1c(S(=O)(=O)O)cc(Nc2ccc(Nc3nc(Cl)nc(Nc4ccc(S(=O)(=O)O)cc4)n3)c(S(=O)(=O)O)c2)c2c1C(=O)c1ccccc1C2=O	none (no result: mHTT CaM bind)
COc1ccccc1CC(=O)N1CCCC1c1ccc(Cl)cc1 (stereo not given)	mHTT CaM bind 59
CN1c2cc(F)ccc2C(=O)NC12CCN(C(=O)c1ccc(F)c(F)c1)CC2	none
O=C(NCc1csc(C2CCN(C(=O)Cc3ccccc3F)CC2)n1)C1CCC1	none
O=C1CC(c2cccs2)CC2=C1C(c1coc3ccccc3c1=O)Nc1ccccc1N2 (stereo not given)	mHTT CaM bind 54
CCOc1ccccc1CN1CCC(c2nc3cccnc3n2CC)C1 (stereo not given)	none
O=C(CSc1cn(Cc2ccc(Cl)cc2)c2ccccc12)N1CCCCC1	none
COc1ccc(C=C2Oc3c(ccc4c3CN(c3ccc5c(c3)OCCO5)CO4)C2=O)cc1OC	none
Cc1nc(C(C)C)c(Cc2ccc(F)cc2)c(N2CCN(C(=O)C3CC3)CC2)n1	none
O=C(O)c1cccc2c1NC(c1ccccc1[N+](=O)[O-])C1CC=CC21 (stereo not given)	mHTT CaM bind 92.0
CC(=O)N1N=C(c2c(-c3ccccc3)c3cc(Cl)ccc3[nH]c2=O)CC1c1ccc(Cl)cc1 (stereo not given)	mHTT CaM bind 100
COC(=O)c1ccccc1OC1OC(COC(C)=O)C(OC(C)=O)C(OC(C)=O)C1OC(C)=O (stereo not given)	none

Screens from PubChem BioAssay.
